Laboratory results reported in publication PMC5540273 (PLoS ONE, 2017).

Columns and labels:
Settings in all cases: concentration: 1 μM,replicates: in singlicate; n = 1
ADCK4 = tested on: ADCK4
AKT1 = tested on: AKT1
AKT2 = tested on: AKT2
AKT3 = tested on: AKT3
ALK = tested on: ALK
AMPK-alpha1 = tested on: T1, AMPK-alpha1
T1 construct: gene PRKAA1

AMPK-alpha2 = tested on: T2, AMPK-alpha2
T2 construct: gene PRKAA2

ANKK1 = tested on: ANKK1
ARK5 = tested on: T3, ARK5
T3 construct: gene NUAK1

ASK1 = tested on: T4, ASK1
T4 construct: gene MAP3K5

ASK2 = tested on: T5, ASK2
T5 construct: gene MAP3K6

AURKA = tested on: AURKA
AURKB = tested on: AURKB
AURKC = tested on: AURKC
AXL = tested on: AXL
BIKE = tested on: T6, BIKE
T6 construct: gene BMP2K

BLK = tested on: BLK
BMPR1A = tested on: BMPR1A
BMPR1B = tested on: BMPR1B
BMPR2 = tested on: BMPR2
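Further: KINOMEscan kinase panel screen.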

Question: For `Cn1cc(-c2cccc3c(N)c(C(N)=O)nnc23)cn1`, which “%Inh” value (ADCK4) is on record?
Answer: 11%

Question: And the “%Inh” value (AKT1)?
Answer: 0%

Question: What about the “%Inh” value (AKT2) of the same molecule?
Answer: 0%

Question: And the “%Inh” value (AKT3)?
Answer: 15%

Question: And the “%Inh” value (ALK)?
Answer: 10%

Question: And the “%Inh” value (AMPK-alpha1)?
Answer: 47%

Question: What about the “%Inh” value (AMPK-alpha2) of the same molecule?
Answer: 49%

Question: And the “%Inh” value (ANKK1)?
Answer: 19%

Question: What about the “%Inh” value (ARK5) of the same molecule?
Answer: 0%

Question: And the “%Inh” value (ASK1)?
Answer: 1%

Question: What about the “%Inh” value (ASK2) of the same molecule?
Answer: 33%

Question: And the “%Inh” value (AURKA)?
Answer: 6%

Question: What about the “%Inh” value (AURKB) of the same molecule?
Answer: 27%

Question: What about the “%Inh” value (AURKC) of the same molecule?
Answer: 53%

Question: What about the “%Inh” value (AXL) of the same molecule?
Answer: 22%

Question: What about the “%Inh” value (BIKE) of the same molecule?
Answer: 70%

Question: And the “%Inh” value (BLK)?
Answer: 6%

Question: What about the “%Inh” value (BMPR1A) of the same molecule?
Answer: 16%

Question: And the “%Inh” value (BMPR1B)?
Answer: 21%

Question: And the “%Inh” value (BMPR2)?
Answer: 72%

Question: Which “%Inh” value (ADCK4) does the source give for `C[C@@H](Oc1cc(-n2cnc3cc(-c4ccncc4)ccc32)sc1C(N)=O)c1ccccc1Cl` [GSK479719] here?
Answer: 9%

Question: And the “%Inh” value (AKT1)?
Answer: 0%

Question: What about the “%Inh” value (AKT2) of the same molecule?
Answer: 6%

Question: What about the “%Inh” value (AKT3) of the same molecule?
Answer: 0%

Question: And the “%Inh” value (ALK)?
Answer: 31%

Question: What about the “%Inh” value (AMPK-alpha1) of the same molecule?
Answer: 5%

Question: And the “%Inh” value (AMPK-alpha2)?
Answer: 17%

Question: And the “%Inh” value (ANKK1)?
Answer: 0%

Question: And the “%Inh” value (ARK5)?
Answer: 75%

Question: And the “%Inh” value (ASK1)?
Answer: 4%

Question: What about the “%Inh” value (ASK2) of the same molecule?
Answer: 8%

Question: And the “%Inh” value (AURKA)?
Answer: 0%

Question: And the “%Inh” value (AURKB)?
Answer: 48%

Question: What about the “%Inh” value (AURKC) of the same molecule?
Answer: 100%

Question: What about the “%Inh” value (AXL) of the same molecule?
Answer: 89%

Question: What about the “%Inh” value (BIKE) of the same molecule?
Answer: 98.6%

Question: What about the “%Inh” value (BLK) of the same molecule?
Answer: 0%

Question: What about the “%Inh” value (BMPR1A) of the same molecule?
Answer: 0%

Question: And the “%Inh” value (BMPR1B)?
Answer: 0%

Question: What about the “%Inh” value (BMPR2) of the same molecule?
Answer: 0%

Question: Which “%Inh” value (ADCK4) does the source give for `O=C(Nc1ccccc1)c1cccc(Oc2ccc3nccn3n2)c1` here?
Answer: 0%

Question: And the “%Inh” value (AKT1)?
Answer: 11%

Question: What about the “%Inh” value (AKT2) of the same molecule?
Answer: 0%

Question: What about the “%Inh” value (AKT3) of the same molecule?
Answer: 0%

Question: What about the “%Inh” value (ALK) of the same molecule?
Answer: 0%

Question: And the “%Inh” value (AMPK-alpha1)?
Answer: 5%

Question: What about the “%Inh” value (AMPK-alpha2) of the same molecule?
Answer: 7%

Question: What about the “%Inh” value (ANKK1) of the same molecule?
Answer: 2%

Question: What about the “%Inh” value (ARK5) of the same molecule?
Answer: 0%

Question: What about the “%Inh” value (ASK1) of the same molecule?
Answer: 0%

Question: What about the “%Inh” value (ASK2) of the same molecule?
Answer: 3%

Question: And the “%Inh” value (AURKA)?
Answer: 0%

Question: What about the “%Inh” value (AURKB) of the same molecule?
Answer: 4%

Question: And the “%Inh” value (AURKC)?
Answer: 28%

Question: And the “%Inh” value (AXL)?
Answer: 0%

Question: What about the “%Inh” value (BIKE) of the same molecule?
Answer: 5%

Question: And the “%Inh” value (BLK)?
Answer: 9%

Question: What about the “%Inh” value (BMPR1A) of the same molecule?
Answer: 0%

Question: And the “%Inh” value (BMPR1B)?
Answer: 14%

Question: What about the “%Inh” value (BMPR2) of the same molecule?
Answer: 22%

Question: Which results are given for `Cn1ccc2ncnc(Oc3ccc(NC(=O)Nc4cnn(C(C)(C)C)c4)c(Cl)c3)c21`?
Answer: %Inh (ADCK4): 0%; %Inh (AKT1): 0%; %Inh (AKT2): 8%; %Inh (AKT3): 13%; %Inh (ALK): 0%; %Inh (AMPK-alpha1): 19%; %Inh (AMPK-alpha2): 20%; %Inh (ANKK1): 0%; %Inh (ARK5): 19%; %Inh (ASK1): 2%; %Inh (ASK2): 9%; %Inh (AURKA): 23%; %Inh (AURKB): 44%; %Inh (AURKC): 52%; %Inh (AXL): 76%; %Inh (BIKE): 19%; %Inh (BLK): 32%; %Inh (BMPR1A): 17%; %Inh (BMPR1B): 6%; %Inh (BMPR2): 9%

Question: Which results are given for `Cc1cccc2c(-c3ccncc3)c(-c3ccc(F)cc3)nn12.Cl` [GW461487]?
Answer: %Inh (ADCK4): 28%; %Inh (AKT1): 0%; %Inh (AKT2): 2%; %Inh (AKT3): 0%; %Inh (ALK): 7%; %Inh (AMPK-alpha1): 17%; %Inh (AMPK-alpha2): 0%; %Inh (ANKK1): 24%; %Inh (ARK5): 11%; %Inh (ASK1): 1%; %Inh (ASK2): 0%; %Inh (AURKA): 7%; %Inh (AURKB): 0%; %Inh (AURKC): 0%; %Inh (AXL): 0%; %Inh (BIKE): 3%; %Inh (BLK): 22%; %Inh (BMPR1A): 0%; %Inh (BMPR1B): 0%; %Inh (BMPR2): 0%

Question: With `Cl.c1ccc(Oc2ccc(Nc3ccnc4cc(-c5ccc(CN6CCNCC6)o5)ccc34)cc2)nc1` [GW567142] as the molecule, how does the “%Inh” value (ADCK4) read?
Answer: 18%

Question: And the “%Inh” value (AKT1)?
Answer: 0%

Question: And the “%Inh” value (AKT2)?
Answer: 0%

Question: What about the “%Inh” value (AKT3) of the same molecule?
Answer: 0%

Question: And the “%Inh” value (ALK)?
Answer: 15%

Question: And the “%Inh” value (AMPK-alpha1)?
Answer: 0%

Question: What about the “%Inh” value (AMPK-alpha2) of the same molecule?
Answer: 0%

Question: What about the “%Inh” value (ANKK1) of the same molecule?
Answer: 0%

Question: What about the “%Inh” value (ARK5) of the same molecule?
Answer: 12%

Question: And the “%Inh” value (ASK1)?
Answer: 0%

Question: And the “%Inh” value (ASK2)?
Answer: 0%

Question: And the “%Inh” value (AURKA)?
Answer: 20%

Question: And the “%Inh” value (AURKB)?
Answer: 77%

Question: And the “%Inh” value (AURKC)?
Answer: 27%

Question: And the “%Inh” value (AXL)?
Answer: 0%

Question: What about the “%Inh” value (BIKE) of the same molecule?
Answer: 0%

Question: And the “%Inh” value (BLK)?
Answer: 86%

Question: What about the “%Inh” value (BMPR1A) of the same molecule?
Answer: 0%

Question: What about the “%Inh” value (BMPR1B) of the same molecule?
Answer: 0%

Question: And the “%Inh” value (BMPR2)?
Answer: 2%

Question: What does the source list for `COc1cc2c(Nc3ccc(NC(=O)c4ccccc4)cc3)ncnc2cc1OCCCN1CCOCC1` [GSK301329]?
Answer: %Inh (ADCK4): 0%; %Inh (AKT1): 0%; %Inh (AKT2): 0%; %Inh (AKT3): 0%; %Inh (ALK): 9%; %Inh (AMPK-alpha1): 0%; %Inh (AMPK-alpha2): 0%; %Inh (ANKK1): 17%; %Inh (ARK5): 28%; %Inh (ASK1): 0%; %Inh (ASK2): 20%; %Inh (AURKA): 94.5%; %Inh (AURKB): 95.6%; %Inh (AURKC): 70%; %Inh (AXL): 55%; %Inh (BIKE): 28%; %Inh (BLK): 96.7%; %Inh (BMPR1A): 0%; %Inh (BMPR1B): 0%; %Inh (BMPR2): 0%

Question: For `COC(=O)c1cccc(NC(=O)NC2CCN(c3ccnc(Nc4cc(OC)c(OC)c(OC)c4)n3)C2)c1` (stereo not shown) [GSK1379767], which “%Inh” value (ADCK4) is on record?
Answer: 60%

Question: And the “%Inh” value (AKT1)?
Answer: 0%

Question: And the “%Inh” value (AKT2)?
Answer: 0%

Question: What about the “%Inh” value (AKT3) of the same molecule?
Answer: 0%

Question: What about the “%Inh” value (ALK) of the same molecule?
Answer: 50%

Question: And the “%Inh” value (AMPK-alpha1)?
Answer: 16%

Question: And the “%Inh” value (AMPK-alpha2)?
Answer: 9%

Question: And the “%Inh” value (ANKK1)?
Answer: 20%

Question: What about the “%Inh” value (ARK5) of the same molecule?
Answer: 10%

Question: What about the “%Inh” value (ASK1) of the same molecule?
Answer: 0%

Question: What about the “%Inh” value (ASK2) of the same molecule?
Answer: 0%

Question: And the “%Inh” value (AURKA)?
Answer: 72%

Question: And the “%Inh” value (AURKB)?
Answer: 39%

Question: And the “%Inh” value (AURKC)?
Answer: 73%

Question: And the “%Inh” value (AXL)?
Answer: 0%

Question: And the “%Inh” value (BIKE)?
Answer: 60%

Question: What about the “%Inh” value (BLK) of the same molecule?
Answer: 0%

Question: And the “%Inh” value (BMPR1A)?
Answer: 11%

Question: And the “%Inh” value (BMPR1B)?
Answer: 0%

Question: What about the “%Inh” value (BMPR2) of the same molecule?
Answer: 26%
